According to PubChem BioAssay (Tox21):
Records with an inconclusive call do not appear. Calls of active or inactive are those of the source. The call rests on the fitted dose curve.

Target: 5-hydroxytryptamine receptor 2A (Homo sapiens) (UniProt P28223)
Assay: 5-hydroxytryptamine receptor 2A (HTR2A) small molecule antagonists, cell-based qHTS assay (AID 1963586); further: nearly all actives have a fitted effect of over 45% in size
Conditions: HTR2A-CHO cells, DOI-induced calcium flux, fluorescence; series mostly up to 61.5 µM; activity, negative = inhibition: at the top concentration
Description: National Center for Advancing Translational Sciences [NCATS]
Division of Preclinical Innovation [DPI]
U.S. Environmental Protection Agency [EPA]
National Institutes of Environmental Health Sciences [NIEHS]
National Toxicology Program [NTP]
U.S. Food and Drug Administration [FDA]
The HTR2A receptor is a subtype of the 5-HT2 receptor that belongs to the serotonin receptor family and is a G protein-coupled receptor (GPCR). The HTR2A-CHO cell line stably expressing human 5-hydroxytryptamine receptor 2A (HTR2A) can be used for screening antagonists of interactions between 5-HT2 and its ligands. The HTR2A-CHO calcium flux assay is a homogeneous fluorescence-based assay for detecting the intracellular calcium level using FDSS kinetic plate reader system.
Tox21 Assay Protocol Summary:
HTR2A-CHO cells were dispensed at 2000 cells/3uL/well in 1536-well black-clear bottom plates using a Multidrop Dispenser. After the assay plates were incubated at a 37 C/5% CO2 incubator for 18 h, 3 uL of Dye Loading Buffer was transferred to the assay plate by a Flying Reagent Dispenser. The assay plates were incubated at 37 C for 1h. For antagonist mode, 23 nL of compounds dissolved in DMSO, positive controls or DMSO only was transferred to the assay plate by a pin tool. After 5 min incubation at room temperature, 1.5 uL of 4-Iodo-2,5-dimethoxy-alpha-methylbenzeneethanamine hydrochloride (DOI) at 4nM was added to each well. The fluorescence intensity in the plates was measured using FDSS 7000EX kinetic plate reader for 3 min at 1 sec intervals.
On the % scale 0 is the no-effect control and ±100 the full control effect.

Sequence of 5-hydroxytryptamine receptor 2A (Homo sapiens) (P28223 whole entry, looked up): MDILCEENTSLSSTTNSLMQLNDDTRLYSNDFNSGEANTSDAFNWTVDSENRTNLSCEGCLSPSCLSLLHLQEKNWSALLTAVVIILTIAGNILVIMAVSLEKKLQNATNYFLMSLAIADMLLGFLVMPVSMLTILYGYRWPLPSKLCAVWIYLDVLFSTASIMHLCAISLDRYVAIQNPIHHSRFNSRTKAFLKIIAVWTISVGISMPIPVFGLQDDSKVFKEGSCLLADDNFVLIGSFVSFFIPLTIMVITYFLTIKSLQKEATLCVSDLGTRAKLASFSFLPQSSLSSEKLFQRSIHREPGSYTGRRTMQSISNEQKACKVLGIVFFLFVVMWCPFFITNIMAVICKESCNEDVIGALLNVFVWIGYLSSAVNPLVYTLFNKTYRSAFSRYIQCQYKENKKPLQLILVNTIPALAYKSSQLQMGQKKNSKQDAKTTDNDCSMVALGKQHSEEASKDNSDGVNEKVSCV

SMILES	Potency	activity, negative = inhibition
C1=Cc2cccc3cccc1c23	inactive	
C=CCOCC1CO1 (stereo not given)		24.9% (inactive)
N#CCCCCC#N	inactive	
O=C(O)CCCOc1ccc(Cl)cc1Cl		4.74% (inactive)
O=C(O)COc1cc(Cl)c(Cl)cc1Cl	inactive	
Cc1cccc(C)c1N		8.33% (inactive)
COc1ccc2c3c1O[C@H]1[C@H](O)CC[C@H]4[C@@H](C2)N(C)CC[C@@]341		-8.4% (inactive)
CCCCCCn1cc[n+](C)c1	inactive	
BrCCBr	inactive	
CC(COc1ccc(Oc2ccccc2)cc1)Oc1ccccn1 (stereo not given)		1.77% (inactive)
C[C@]1(O)CC[C@H]2[C@@H]3CCC4=CC(=O)CC[C@]4(C)[C@@]3(F)[C@@H](O)C[C@@]21C		-1.21% (inactive)
CC(=NC#N)N(C)Cc1ccc(Cl)nc1		-12.8% (inactive)
O=C/C(Cl)=C(/Cl)C(=O)O	inactive	
C=C1CC[C@@]2(O)[C@H]3Cc4ccc(O)c5c4[C@@]2(CCN3CC2CC2)[C@H]1O5		-1.19% [at 28.5 µM] (inactive)
NC(=O)CF		-1.5% (inactive)
O=P(O)(Oc1ccccc1)Oc1ccccc1		-9.88% (inactive)
COC(=O)c1ccc(CBr)cc1		1.52% (inactive)
CCC[CH2][Sn]([Cl])([Cl])[CH2]CCC	inactive	
C1CCC2CCCCC2C1 (stereo not given)		7.52% (inactive)
CC(c1ccc(O)cc1)c1ccc(O)cc1		-33% (inactive)

SMILES	Potency	activity, negative = inhibition
CCCC(=O)Cl		-18.3% (inactive)
BrCc1ccc(Br)cc1		8.64% (inactive)
O=S(=O)(c1ccccc1)c1ccccc1		0.149% (inactive)
CC(C)(C)C(=O)C(Cl)Cl		14.8% (inactive)
O=c1ccc(=O)[nH][nH]1	inactive	
CC(=O)CCC(C)=O		16.7% (inactive)
NNC(=S)NN	inactive	
CC(=[OH+])/C=C(/C)[O-].CC(=[OH+])/C=C(\C)[O-].CC(=[OH+])/C=C(\C)[O-].[Al]		-22.4% (inactive)
CN1CC[C@]23c4c5ccc(O)c4O[C@H]2[C@@H](O)CC[C@H]3[C@H]1C5		7.76% (inactive)
c1ccc2c(c1)sc1ccccc12	inactive	
CNC(C)(C)Cc1ccccc1		-5.75% [at 28.5 µM] (inactive)
CC1(C)CC(=O)CC(C)(C)N1[O]		-15.3% (inactive)
CCCCC(CC)COC(=O)c1c(Br)c(Br)c(Br)c(Br)c1C(=O)OCC(CC)CCCC (stereo not given)		-8.18% [at 28.5 µM] (inactive)
C=CCN1CC[C@]23CCCC[C@H]2[C@H]1Cc1ccc(O)cc13		24.8% [at 28.5 µM] (inactive)
CC[n+]1ccccc1	inactive	
CC(C(=O)c1ccccc1)N(C)C (stereo not given)		83.9% [at 28.5 µM] (inactive)
CS(=O)(=O)Cl		83.1% (inactive)
N#Cc1cc(Br)c(O)c(Br)c1		-0.942% (inactive)
C=C(C)C(=O)OCC(CC)CCCC (stereo not given)	inactive	
CNC(=O)O/N=C/C(C)(C)S(C)(=O)=O	inactive	
